ALR H2O2 inh: blocks human ALR sulfhydryl oxidase activity | P55789 | purified ALR, DTT oxidation, H2O2 HRP-luminol luminescence | inhibition, % (no concentration beside the values) | hit rate 3.8% among 290,000 | AID 485317;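 active means mean replicate inhibition above about 79%, with every replicate also reaching it, limit read from the data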
Target sequence (P55789 whole entry, looked up): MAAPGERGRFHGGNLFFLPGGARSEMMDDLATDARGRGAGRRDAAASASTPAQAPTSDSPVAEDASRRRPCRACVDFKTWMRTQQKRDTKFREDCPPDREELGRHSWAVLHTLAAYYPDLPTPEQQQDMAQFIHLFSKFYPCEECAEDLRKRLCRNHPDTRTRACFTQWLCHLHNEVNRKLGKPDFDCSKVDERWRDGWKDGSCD
M18AAP inhibitor: blocks P. falciparum M18 aspartyl aminopeptidase | recombinant PfM18AAP, H-Glu-NHMec fluorogenic cleavage | inhibition, % at 7.35 µM | hit rate 1.2% among 290,000;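 active means inhibition above the campaign mean inhibition over all tested compounds plus 3 SD, cut at about 28% in these data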;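 further: 0% = plate median of test compound wells and 100% = 2 mM ZnCl2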
Mot1-301 SUMO: inhibitors of SUMOylation pathway: yeast Mot1-301 growth rescue | S. cerevisiae Mot1-301 growth rescue, ATP luminescence, 38.5C; percent above DMSO median, 100 means doubled | growth rescue, % at 18.8 µM | hit rate 1% among 320,000 | AID 2716;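 active means every valid replicate shows activation above 250% relative to neutral control wells; inactive means the rest, any valid replicate at or below 250%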;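 further: OY570 slx delta 5 strain wells were the positive control but not used for scaling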
HIF activator: HIF pathway transcriptional activation. U2OS HRE-luciferase reporter, luminescence; normalized: DMSO 0%, desferrioxamine 100%. activation, % at 7.5 µM (by protocol). hit rate 0.32% among 300,000. AID 1910;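 active means mean activation of at least 10% of the iron chelator positive control signal, with at least half of replicates also reaching 10%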
* = called active by the depositor; nt = no result shown. A selection: hits, their analogues and other compounds. The true share with any hit is near 5.3%.

SMILES	ALR H2O2 inh	M18AAP inhibitor	Mot1-301 SUMO	HIF activator
CSc1nc(C(=O)N2CCCC(Nc3ccc(C)c(C)c3)C2)cs1 (configuration not stated)	98*	1	-24	0
O=C(CN1CCN(c2ccccc2)CC1)Nc1ccc2c(c1)OCCO2	55	-7	2	1
CCn1c(CNC(=O)c2ccccc2F)nnc1SCC(=O)NC1CCCCC1C (configuration not stated)	2	1	-5	0
CCN(CCn1cccn1)C(=O)C1CCC(=O)N(CC2CCCCC2)C1 (configuration not stated)	-6	-7	-3	0
COc1ccc(CCNC(=O)C(CCC(N)=O)NS(=O)(=O)c2ccc(Cl)cc2)cc1OC (configuration not stated)	nt	5	-7	-1
C=CCn1c(=NC(=O)CN2C(=O)CCC2=O)sc2cc(S(N)(=O)=O)ccc21	98*	-4	-16	-1
Fc1ccc(-n2c(Cn3nnc4ccccc43)n[nH]c2=S)cc1	5	30*	51	-1
O=S1(=O)N=C(Nc2ccc(N3CCOCC3)cc2)c2ccccc21	0	2	5	0
CN(C)c1cc(-c2ccc(Cl)cc2Cl)oc(=O)c1Cl	-10	-7	18	1
Cc1ccsc1-c1nc(CSCC(=O)N2CCN(c3ccccc3)CC2)c(C)o1	89*	-7	89	0
CCn1nnc2cc(C(=O)NCC(c3ccccc3OC)N(C)C)ccc21 (configuration not stated)	nt	-13	30	0
CCOC(=O)c1cc(C#N)c(N2CCN(c3ccc(OC)cc3)CC2)[nH]c1=O	93*	1	31	0
CCOc1ccc(NC(=O)CSCc2cnn(-c3ccccc3)c2-n2cccc2)cc1	99*	-4	1	0
Cc1cc(Oc2ccc(=O)n(C)n2)nc(=S)[nH]1	47	28*	8	0
CCN(CC)CCCn1c2c(c(SCC(=O)Nc3ccccc3Cl)nc1=O)CCC2	98*	nt	-3	0
COc1ccc(CNc2ncc(-c3cccc([N+](=O)[O-])c3)n2C)c(OC)c1OC	98*	8	-17	1
COc1ccc(OCC(=O)Nc2cc(NC(=O)c3ccco3)ccc2OC)cc1	21	7	-6	0
O=C(N/N=C/c1ccccc1O)NC12CC3CC(CC(C3)C1)C2	28	-9	-6	3
CC(C)Nc1ccc(Nc2ccnc3cc4ccccc4cc23)cc1	99*	20	183	-4
O=C(NCCN1CCOCC1)c1ccc2c(c1)N(Cc1ccccc1)CCS2	100*	2	126	0
CCOC(=O)CSc1nc2c(sc(=S)n2-c2ccccc2)c(=O)n1-c1ccc(OC)cc1OC	nt	30*	2	2
Fc1ccccc1NC(=S)NCc1ccccc1	nt	3	12	-1
COc1cc(/C=N/NC(=O)c2ccc(-n3cccc3)cc2)ccc1O	99*	9	-5	2
Cc1cc(C)c(S(=O)(=O)N2CCCC(C(=O)NCc3cccnc3)C2)c(C)c1 (configuration not stated)	2	0	187	0
COc1cccc(N2CCN(c3ccc4nnc(CCC(=O)Nc5ccc(F)cc5)n4n3)CC2)c1	80*	-1	7	0
SMILES	ALR H2O2 inh	M18AAP inhibitor	Mot1-301 SUMO	HIF activator
Cc1ccccc1-n1c(=S)[nH]c2nc3c(cc2c1=O)COC(C)(C)C3	nt	-5	-5	0
COc1ccc(N2CCN(C(=O)Nc3ccccc3Cl)CC2)cc1	87*	0	3	-1
Cc1ccccc1-c1ccc(Nc2ccc(N3CCOCC3)cc2)nn1	93*	-11	1	0
Oc1[nH]c2ccccc2c1N=NC(=S)N1CCOCC1	90*	7	1	11*
COc1ccc(CSc2nc(C)cc(C)c2S(C)(=O)=O)cc1	5	29*	6	0
CCc1ccc(CNc2ccc(N3CCN(C(C)=O)CC3)cc2)cc1	99*	19	-13	-56
CS/C(N)=N/N=C/c1c(O)ccc2ccccc12	nt	15	-2	1
CC1(C)Cc2c(sc3c2c(=N)n(Cc2ccco2)c(=O)n3Cc2ccccc2)CO1	-9	-6	-31	0
O=C(Nc1ccc(N2CCCCCC2)cc1)c1ccccc1Cl	66	20	0	8
CC1(C)Cc2c(C#N)c(SCCC#N)nc(N3CCOCC3)c2CO1	-5	7	39	35*
COc1ccc2nc(NC(=O)CSc3nnc(C)n3N)sc2c1	3	-6	305*	1
O=C1c2cccnc2C(=O)N1Cc1ccc(S(=O)(=O)NCc2ccco2)s1	-4	2	-3	0
CCn1c(SCc2cccc(F)c2)nc2c(c1=O)SCC2	97*	8	1	-1
